Experimental data reported in PubChem BioAssay (Tox21).
Records with an inconclusive call do not appear. Active and inactive are the calls of the source. Unless noted, the call rests on the fitted dose curve; in most records, active means well fitted curve in the direction sought with a large enough effect in the repeat runs; inconclusive means weak or mixed curves; inactive means no such curve, though single readings can be large; an effect the other way counts as inactive or inconclusive.

Tests used:
[1] = A CellTox Green Cytotoxicity Assay to monitor cytotoxicity in HEK293 cells - 32 hour (AID 1224881); further: nearly all actives have a fitted effect of over 40% in size
Procedure, shortened: (§1)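 Homogeneous no-lysis format: HEK293 cell suspension mixed with CellTox Green reagent, seeded, incubated 5 h at 37 C/5% CO2, then dosed by pintool with compound in DMSO.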

[2] = A CellTox Green Cytotoxicity Assay to monitor cytotoxicity in HepG2 cells - 0 hour (AID 1224882); further: nearly all actives have a fitted effect of over 35% in size
Procedure, shortened: (§2)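 Fluorescent DNA-binding dye, 600 HepG2 cells/well, 5 h preincubation then compound in DMSO; same plates read at 0–40 h, 37 C.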

[3] = A CellTox Green Cytotoxicity Assay to monitor cytotoxicity in HepG2 cells - 32 hour (AID 1224883); further: nearly all actives have a fitted effect of over 50% in size
Procedure, shortened: as §2

[4] = A CellTox Green Cytotoxicity Assay to monitor cytotoxicity in HEK293 cells - 8 hour (AID 1224884); further: nearly all actives have a fitted effect of over 35% in size
Procedure, shortened: as §1

[5] = qHTS RealTime-Glo MT Cell Viability Assay in HepG2 cells - 16 hour (AID 1224885); further: nearly all actives have a fitted effect of over 50% in size
Procedure, shortened: (§3)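 Compound treatment began 5 h after plating HepG2 cells (600/well) with NanoLuc luciferase and prosubstrate. Plates stayed at 37 C for 40 h; luminescence was captured at six time points, 0 h through 40 h.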

[6] = qHTS RealTime-Glo MT Cell Viability Assay in HEK293 cells - 24 hour (AID 1224886); further: top concentration of the series differs between compounds; nearly all actives have a fitted effect of over 50% in size
Procedure, shortened: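 Quantitative high-throughput screen of the Tox21 10K library in HEK293: cells and RealTime-Glo reagents plated together, compound added at 5 h, luminescence monitored through 40 h at 37 C.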

[7] = qHTS RealTime-Glo MT Cell Viability Assay in HEK293 cells - 8 hour (AID 1224887); further: top concentration of the series differs between compounds; nearly all actives have a fitted effect of over 50% in size
Procedure, shortened: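 Measured as luminescence from the same continuously cultured HEK293 wells at successive time points (0, 8, 16, 24, 32, 40 h) after compound addition. Reagent present from seeding; dosing at 5 h; incubation 37 C.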

[8] = A CellTox Green Cytotoxicity Assay to monitor cytotoxicity in HEK293 cells - 16 hour (AID 1224888); further: nearly all actives have a fitted effect of over 35% in size
Procedure, shortened: as §1

[9] = qHTS RealTime-Glo MT Cell Viability Assay in HepG2 cells - 0 hour (AID 1224889); further: nearly all actives have a fitted effect of over 50% in size
Procedure, shortened: as §3

[10] = A CellTox Green Cytotoxicity Assay to monitor cytotoxicity in HepG2 cells - 8 hour (AID 1224890); further: nearly all actives have a fitted effect of over 45% in size
Procedure, shortened: as §2

[11] = qHTS assay to identify small molecule antagonists of the estrogen receptor alpha (ER-alpha) signaling pathway using the BG1 cell line in the presence of 0.1 nM 17-beta-estradiol - cell viability counter screen (AID 1259241); further: nearly all actives have a fitted effect of over 40% in size
Procedure, shortened: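 VM7Luc4E2, 4,000 cells/well, phenol red-free medium + 10% charcoal-stripped FBS; 24 hr plating; cpd + 0.1 nM E2 final, 22 hr 37C/5% CO2; CellTiter-Fluor 30 min, fluorescence.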

[12] = qHTS assay to identify small molecule antagonists of the androgen receptor (AR) signaling pathway using the MDA cell line in the presence of 0.5 nM R1881 - cell viability counter screen (AID 1259242); further: nearly all actives have a fitted effect of over 45% in size
Procedure, shortened: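 Human breast carcinoma MDA-kb2 cells, cultured without CO2, receive compounds alongside 0.5 nM (final) R1881 agonist. After 16 hr at 37C, viability is taken as live-cell protease signal.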

[13] = molecular target: Estrogen receptor (Homo sapiens) (UniProt P03372); assay: qHTS assay to identify small molecule antagonists of the estrogen receptor alpha (ER-alpha) signaling pathway using the BG1 cell line in the presence of 0.1 nM 17-beta-estradiol (AID 1259244); further: nearly all actives have a fitted effect of over 50% in size
Chain of Estrogen receptor (Homo sapiens) (P03372 whole entry, looked up): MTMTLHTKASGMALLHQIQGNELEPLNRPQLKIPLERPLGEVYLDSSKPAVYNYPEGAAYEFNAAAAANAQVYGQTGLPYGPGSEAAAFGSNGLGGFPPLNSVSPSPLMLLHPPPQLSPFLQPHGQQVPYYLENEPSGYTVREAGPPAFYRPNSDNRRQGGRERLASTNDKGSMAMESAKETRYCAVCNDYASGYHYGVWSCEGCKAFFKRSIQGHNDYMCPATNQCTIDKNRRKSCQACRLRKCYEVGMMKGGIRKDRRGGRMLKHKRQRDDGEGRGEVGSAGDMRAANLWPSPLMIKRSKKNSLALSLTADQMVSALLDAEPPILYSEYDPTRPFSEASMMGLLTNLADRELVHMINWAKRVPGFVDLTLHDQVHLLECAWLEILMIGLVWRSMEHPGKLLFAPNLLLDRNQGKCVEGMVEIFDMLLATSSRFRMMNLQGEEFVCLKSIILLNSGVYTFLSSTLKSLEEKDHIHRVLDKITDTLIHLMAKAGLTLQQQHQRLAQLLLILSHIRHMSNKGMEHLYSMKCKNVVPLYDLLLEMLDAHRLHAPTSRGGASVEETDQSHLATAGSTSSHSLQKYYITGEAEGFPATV
Procedure, shortened: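 Seeding of stripped-serum-adapted VM7Luc4E2 cells, 24 h attachment, compound transfer, then 0.1 nM final 17beta-estradiol; after 22 h incubation, ONE-Glo reagent and luminescence reading.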

[14] = qHTS assay to identify small molecule HDAC inhibitors (AID 1259364);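 further: wild-type HCT-116 cells with endogenous class I/II HDAC activity; top concentration of the series differs between compounds; nearly all actives have a fitted effect of over 45% in size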
Procedure, shortened: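 After a 2 hr compound incubation (37C, 5% CO2), HCT-116 cells seeded at 1,500/well the day before received HDAC-Glo reagent; signal read as luminescence after 30 min at room temperature.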

[15] = qHTS assay to identify small molecule HDAC inhibitors - cell viability counter screen (AID 1259365)
Procedure, shortened: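 Luminescence from CellTiter-Glo, developed 30min at room temperature, reports viability of wild-type HCT-116 cells treated 2hr with compounds at 37 C and 5% CO2 after overnight plating.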

[16] = qHTS assay to identify small molecule agonists of the sonic hedgehog signaling (Shh) pathway - cell viability counter screen (AID 1259366); further: nearly all actives have a fitted effect of over 50% in size
Procedure, shortened: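 Cytotoxicity counter screen run in the same wells as the Shh reporter assay. NIH/3T3 cells carrying a Gli1 response element–driven luciferase were treated with DMSO-dissolved compounds for 24hr, and live-cell protease activity was measured with CellTiter-Fluor.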

[17] = qHTS assay to identify small molecule antagonists of the sonic hedgehog signaling (Shh) pathway - cell viability counter screen (AID 1259367); further: nearly all actives have a fitted effect of over 55% in size
Procedure, shortened: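 CellTiter-Fluor signal in conditioned medium-stimulated 3T3 Gli1-Luc cells, 23 hr compound exposure, 37C.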

[18] = qHTS assay to identify small molecule agonists of the sonic hedgehog signaling (Shh) pathway (AID 1259368; calls by dose curve;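 further: NIH/3T3-derived 3T3Gli1-Luc cells carrying a stable Gli1-driven firefly luciferase reporter; series mostly up to about 92 µM; nearly all actives have a fitted effect of over 15% in size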)
Procedure, shortened: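 Stable NIH/3T3 Gli1-Luc reporter clone; 24 hr cpd exposure after a 4 hr settling period; luminescence endpoint.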

[19] = molecular target: Androgen receptor (Homo sapiens) (UniProt P10275); assay: qHTS assay to identify small molecule antagonists of the androgen receptor (AR) signaling pathway using the MDA cell line in the presence of 0.5 nM R1881 (AID 1259243); further: nearly all actives have a fitted effect of over 50% in size
Chain of Androgen receptor (Homo sapiens) (P10275 whole entry, looked up): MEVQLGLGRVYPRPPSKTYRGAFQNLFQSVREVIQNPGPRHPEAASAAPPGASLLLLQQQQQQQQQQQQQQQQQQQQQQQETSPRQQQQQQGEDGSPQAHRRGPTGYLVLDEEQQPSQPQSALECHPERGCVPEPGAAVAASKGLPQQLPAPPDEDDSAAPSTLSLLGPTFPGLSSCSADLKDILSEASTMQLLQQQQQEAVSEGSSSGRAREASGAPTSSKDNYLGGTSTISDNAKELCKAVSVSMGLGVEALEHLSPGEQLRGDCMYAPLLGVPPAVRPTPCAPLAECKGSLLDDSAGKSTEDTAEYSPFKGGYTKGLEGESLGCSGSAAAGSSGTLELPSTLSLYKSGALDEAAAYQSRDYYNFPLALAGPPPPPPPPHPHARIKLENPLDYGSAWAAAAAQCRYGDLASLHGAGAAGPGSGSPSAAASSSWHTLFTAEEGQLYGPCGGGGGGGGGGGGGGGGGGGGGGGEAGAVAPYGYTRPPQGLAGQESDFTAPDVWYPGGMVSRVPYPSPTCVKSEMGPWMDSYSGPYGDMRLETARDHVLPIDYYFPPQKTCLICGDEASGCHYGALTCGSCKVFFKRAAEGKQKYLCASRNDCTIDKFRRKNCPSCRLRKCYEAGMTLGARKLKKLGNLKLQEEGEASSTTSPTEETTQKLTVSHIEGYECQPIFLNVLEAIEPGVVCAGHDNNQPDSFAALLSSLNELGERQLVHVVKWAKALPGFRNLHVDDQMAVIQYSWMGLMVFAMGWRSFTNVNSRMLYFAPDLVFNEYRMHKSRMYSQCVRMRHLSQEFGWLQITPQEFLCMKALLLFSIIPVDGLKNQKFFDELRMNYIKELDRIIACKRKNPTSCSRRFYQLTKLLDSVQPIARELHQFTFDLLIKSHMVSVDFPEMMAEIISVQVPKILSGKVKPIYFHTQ
Procedure, shortened: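 Cells: MDA-kb2 (MMTV-luc). Stimulus: 0.5 nM R1881. Time: 16 hr, 37C, no CO2. Detection: ONE-Glo luminescence after 30 min at RT.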

[20] = qHTS assay to identify small molecule phospholipidosis (PLD) inducers (AID 1259344; active means well fitted curve in the direction sought with a large enough effect; an effect the other way counts as inactive or inconclusive)
Procedure, shortened: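 Accumulated phospholipid, stained red by LipidTOX during 24 h compound treatment of HepG2 cells at 37 C, is quantified from images as pit number and intensity, normalised per cell using Hoechst-stained nuclei.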
On the % scale 0 is the no-effect control and ±100 the full control effect.

CC(C)CCCO
inactive: outcome [1] | Potency [2] | Potency [3] | outcome [4] | outcome [5] | Potency [6] | Potency [7] | outcome [8] | Potency [9] | outcome [10] | outcome [11] | outcome [12] | outcome [13] | Potency [14] | outcome [15] | Potency [16] | Potency [17] | outcome [18]

CCCCc1nc(Cl)c(CO)n1Cc1ccc(-c2ccccc2-c2nn[nH]n2)cc1
inactive: outcome [1] | Potency [2] | Potency [3] | outcome [4] | outcome [5] | Potency [6] | Potency [7] | outcome [8] | Potency [9] | outcome [10] | outcome [11] | outcome [12] | Potency [14] | outcome [15] | Potency [16] | Potency [17] | outcome [18]

COCCOC[C@H](CC1(C(=O)NC2CCC(C(=O)O)CC2)CCCC1)C(=O)Oc1ccc2c(c1)CCC2 (some centres undefined)
inactive: outcome [1] | Potency [2] | Potency [3] | outcome [4] | outcome [5] | Potency [6] | Potency [7] | outcome [8] | Potency [9] | outcome [10] | outcome [11] | outcome [12] | Potency [19] | outcome [13] | Potency [14] | outcome [15] | outcome [18]

CC1CCC(CO)CC1 (centres undefined)
inactive: outcome [1] | Potency [2] | Potency [3] | outcome [4] | outcome [5] | Potency [6] | Potency [7] | outcome [8] | Potency [9] | outcome [10] | outcome [11] | outcome [12] | Potency [19] | outcome [13] | Potency [14] | outcome [15] | Potency [16] | Potency [17] | outcome [18]

CC12CCC(C(=O)C1=O)C2(C)C (centres undefined)
inactive: outcome [1] | Potency [2] | Potency [3] | outcome [4] | outcome [5] | Potency [6] | Potency [7] | outcome [8] | Potency [9] | outcome [10] | outcome [11] | outcome [12] | Potency [14] | outcome [15] | Potency [16] | Potency [17] | outcome [18]

CC(=O)c1ccccc1[N+](=O)[O-]
inactive: outcome [1] | Potency [2] | Potency [3] | outcome [4] | outcome [5] | Potency [6] | Potency [7] | outcome [8] | Potency [9] | outcome [10] | outcome [11] | outcome [12] | outcome [13] | outcome [15] | Potency [16] | outcome [18]

Cc1coc2ccccc2c1=O
inactive: outcome [1] | Potency [2] | Potency [3] | outcome [4] | outcome [5] | Potency [6] | Potency [7] | outcome [8] | Potency [9] | outcome [10] | outcome [11] | outcome [12] | Potency [19] | Potency [14] | outcome [15] | Potency [16] | Potency [17] | outcome [18]

CC(COc1ccccc1)NN (centres undefined)
inactive: outcome [1] | Potency [2] | Potency [3] | outcome [4] | outcome [5] | Potency [6] | Potency [7] | outcome [8] | Potency [9] | outcome [10] | outcome [11] | outcome [12] | outcome [13] | Potency [14] | Potency [16] | outcome [18]

NCCCC(N)(C(=O)O)C(F)F (centres undefined)
inactive: outcome [1] | Potency [2] | Potency [3] | outcome [4] | outcome [5] | Potency [6] | Potency [7] | outcome [8] | Potency [9] | outcome [10] | outcome [11] | outcome [12] | outcome [20] | Potency [14] | outcome [15] | Potency [16] | outcome [18]

COc1cccc(OC)c1C(=O)N[C@@H]1C(=O)N2[C@@H]1SC(C)(C)[C@@H]2C(=O)O
inactive: outcome [1] | Potency [2] | Potency [3] | outcome [4] | outcome [5] | Potency [6] | Potency [7] | outcome [8] | Potency [9] | outcome [10] | outcome [11] | outcome [12] | outcome [20] | Potency [14] | outcome [15] | Potency [16] | Potency [17] | outcome [18]

Cc1ccc(-c2ncc(Cl)cc2-c2ccc(S(C)(=O)=O)cc2)cn1
inactive: outcome [1] | Potency [2] | Potency [3] | outcome [4] | outcome [5] | Potency [6] | Potency [7] | outcome [8] | Potency [9] | outcome [10] | outcome [11] | outcome [12] | Potency [19] | outcome [13] | Potency [14] | outcome [15] | Potency [16] | Potency [17] | outcome [18]

CCOC(=O)C1=NOC(c2ccccc2)(c2ccccc2)C1
inactive: outcome [1] | Potency [2] | Potency [3] | outcome [4] | outcome [5] | Potency [6] | Potency [7] | outcome [8] | Potency [9] | outcome [10] | outcome [11] | outcome [12] | outcome [13] | Potency [14] | outcome [15] | Potency [16] | Potency [17] | outcome [18]

CN(C)C(=O)Oc1cccc([N+](C)(C)C)c1
inactive: outcome [1] | Potency [2] | Potency [3] | outcome [4] | outcome [5] | Potency [6] | Potency [7] | outcome [8] | Potency [9] | outcome [10] | outcome [11] | outcome [12] | outcome [13] | Potency [14] | outcome [15] | Potency [16] | outcome [18]

CCC1C(=O)OCC1Cc1cncn1C (centres undefined)
inactive: outcome [1] | Potency [2] | Potency [3] | outcome [4] | outcome [5] | Potency [6] | Potency [7] | outcome [8] | Potency [9] | outcome [10] | outcome [11] | outcome [12] | outcome [13] | Potency [14] | outcome [15] | Potency [16] | Potency [17] | outcome [18]

CCCCCCCCCCOc1cc2c(=O)c(C(=O)OCC)c[nH]c2cc1OCC
inactive: cytotoxicity increase [1] 0.664% [at 6.97 µM] | cytotoxicity [2] 9.56% [at 6.97 µM] | cytotoxicity increase [3] -9.18% [at 6.97 µM] | cytotoxicity increase [4] 2.19% [at 6.97 µM] | activity change, negative = cytotoxic [5] 4.28% [at 6.97 µM] | activity change, negative = cytotoxicity [6] 3.7% [at 6.97 µM] | activity change, negative = cytotoxicity [7] 3.87% [at 6.97 µM] | activity change [8] 0.406% [at 6.97 µM] | activity change, negative = cytotoxicity [9] 9.73% [at 6.97 µM] | cytotoxicity increase [10] -1.8% [at 6.97 µM] | activity change, negative = cytotoxicity [11] 4.33% [at 8.39 µM] | viability change, negative = cytotoxic [12] 2.82% [at 8.39 µM] | activity change, negative = inhibition [13] -1.66% [at 8.39 µM] | outcome [20] | activity change, negative = inhibition [14] 0.14% [at 8.39 µM] | activity change, negative = cytotoxicity [15] 9.44% [at 8.39 µM] | viability change, negative = cytotoxic [16] 2.95% [at 8.39 µM] | viability change, negative = cytotoxic [17] 5.79% [at 8.39 µM] | activity change [18] -0.042% [at 8.39 µM]
